Source: PubChem BioAssay
Potency and affinity values are given separately. Calls of active or inactive are those of the source. A call without a number means that no potency is given here. No cut-off is given here; in the data, nearly all actives have IC50 up to about 0.91 µM.

Biological target: Calcium-dependent protein kinase 4 (Plasmodium falciparum (isolate 3D7)) (UniProt Q8IBS5)
Assay: PfCDPK4 kinase inhibitors, biochemical, TCAMS library (AID 1159588)
Details: recombinant PfCDPK4, Kinase-Glo ATP depletion luminescence

Chain of Calcium-dependent protein kinase 4 (Plasmodium falciparum (isolate 3D7)) (Q8IBS5 whole entry, looked up): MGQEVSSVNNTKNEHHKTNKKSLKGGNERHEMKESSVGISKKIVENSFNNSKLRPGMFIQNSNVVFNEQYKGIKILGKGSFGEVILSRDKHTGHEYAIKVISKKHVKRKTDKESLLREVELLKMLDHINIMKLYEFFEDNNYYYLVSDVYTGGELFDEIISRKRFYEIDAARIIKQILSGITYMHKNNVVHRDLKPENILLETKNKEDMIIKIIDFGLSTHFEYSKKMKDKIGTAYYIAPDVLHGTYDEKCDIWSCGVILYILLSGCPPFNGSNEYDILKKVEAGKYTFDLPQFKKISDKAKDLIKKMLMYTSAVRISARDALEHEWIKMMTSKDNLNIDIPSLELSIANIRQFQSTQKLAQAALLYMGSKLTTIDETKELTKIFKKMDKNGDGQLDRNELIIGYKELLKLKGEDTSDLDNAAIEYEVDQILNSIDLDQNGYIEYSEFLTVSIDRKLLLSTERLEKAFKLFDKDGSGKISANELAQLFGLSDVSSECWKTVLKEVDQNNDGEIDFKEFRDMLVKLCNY

SMILES | outcome
CC(C)(C)C1CCc2nc(N)nc(N)c2C1 (stereo unspecified) | inactive
CCN(CC)C(=NCCCCCCN=C(NC(N)=NCc1cccc(Cl)c1)N(CC)CC)NC(N)=NCc1cccc(Cl)c1 | inactive
O=C(NC1CC1)c1cnc(N2CCCC(c3ccccc3)C2)c(Cl)c1 (stereo unspecified) | inactive
Cc1cc(NCCC(=O)NCCc2ccccc2)nc(NCCc2ccc(F)cc2)n1 | inactive
CC1(CCc2ccccc2)N=C(N)N=C(N)C1c1ccc(Cl)c(Cl)c1 (stereo unspecified) | inactive
Cn1nccc1C(=O)NCCNCc1ccc(-c2ccc(-c3nc4ccc(C(F)(F)F)cc4[nH]3)cc2)cc1 | inactive
O=C(Nc1ccc(CN2CCN(S(=O)(=O)c3ccc(Cl)s3)CC2)cc1)c1cccs1 | inactive
CS(=O)(=O)c1ccc(CNCc2cccc(-c3cccc(-c4nc5ccc(F)cc5[nH]4)c3)c2)cc1 | inactive
O=C(Cc1cnc[nH]1)Nc1ccc(-c2cccc(-c3nc4ccc(F)cc4[nH]3)c2)cc1 | inactive
CC(C)(C)OC(=O)N(Cc1cc(-n2nnnc2C(F)(F)F)ccc1O)[C@H]1CCCN(C(=O)OC(C)(C)C)[C@H]1c1ccccc1 | inactive
Cc1ccc(NCc2cccc(F)c2)cc1S(=O)(=O)N[C@@H]1CCN(C#N)C1 | inactive
Fc1ccc2ncc(Cl)c(CCN3CCC(NCc4cc5c(cn4)OCCO5)CC3)c2c1 | inactive
O=C(NCC1CCN(Cc2ccc(F)cc2)C1)c1cc(-c2cccc(C(F)(F)F)c2)cs1 (stereo unspecified) | inactive
CN(C)CCOc1cc(NC(=O)Nc2ccc(-c3ccncc3)c(C(F)(F)F)c2)ccc1Cl | inactive
CCCCCCCc1ccc(-c2c(C)[nH]c(C)c(Cl)c2=O)cn1 | inactive
COc1ccc(CNCc2ccc(F)cc2)cc1-c1ccc(OC)c(S(=O)(=O)NCCN2CCCC2)c1 | inactive
c1ccc(COc2ccc(C3CCCCC3)cc2)nc1 | inactive
O=C(Nc1cccc(-c2ccc(-c3nc4ccc(F)cc4[nH]3)cc2)c1)c1cccnc1 | inactive
O=C(Cn1cc(C=C2SC(=NC3CCCC3)N(C3CCCC3)C2=O)c2ccccc21)N1CCCC1 | inactive
O=C(/C=C/c1ccc(Cl)c(Cl)c1)NC1CCN(CCCNC(=O)c2cccc(Cl)c2)CC1 | inactive
CCNc1cc(C(=O)N[C@@H](Cc2ccccc2)[C@H](O)CNCCc2ccccc2)cc(N2CCCC2=O)c1 | inactive
CC(CCc1ccccc1)NCC(O)c1ccc2c(c1)S(=O)(=O)c1ccccc1N2 (stereo unspecified) | inactive
Cc1cc(OCc2ccncc2)cc2c1C(=O)CC(C)(C)O2 | inactive
COc1ccc2ncc(F)c(CCN3CC[C@H](NCc4cc5c(s4)CCCN5)[C@H](O)C3)c2n1 | inactive
CNCCNCc1ccc(-c2cccc(-c3nc4ccc(C(F)(F)F)cc4[nH]3)c2)cc1 | inactive
CN1CCC(C(=O)Nc2cccc(-c3ccc(-c4nc5ccc(C(F)(F)F)cc5[nH]4)s3)c2)CC1 | inactive
